In PubChem BioAssay (EPA / NIEHS):
Results filed as inconclusive are left out. The source made the active and inactive calls. Rule for the calls: active = hit-call score of the fitted dose curve at least 0.9, where 1 is the maximum; inconclusive = response in the unintended direction; inactive = score below 0.9.

Each compound was assayed against Estrogen receptor (Homo sapiens) (UniProt P03372) (assay: NVS_NR_hER: NovaScreen (NVS) Nuclear Receptor Binding Assay for human Estrogen Receptor (ER) (AID 2283348)).
Chain of Estrogen receptor (Homo sapiens) (P03372 whole entry, looked up, the tested form may be a part): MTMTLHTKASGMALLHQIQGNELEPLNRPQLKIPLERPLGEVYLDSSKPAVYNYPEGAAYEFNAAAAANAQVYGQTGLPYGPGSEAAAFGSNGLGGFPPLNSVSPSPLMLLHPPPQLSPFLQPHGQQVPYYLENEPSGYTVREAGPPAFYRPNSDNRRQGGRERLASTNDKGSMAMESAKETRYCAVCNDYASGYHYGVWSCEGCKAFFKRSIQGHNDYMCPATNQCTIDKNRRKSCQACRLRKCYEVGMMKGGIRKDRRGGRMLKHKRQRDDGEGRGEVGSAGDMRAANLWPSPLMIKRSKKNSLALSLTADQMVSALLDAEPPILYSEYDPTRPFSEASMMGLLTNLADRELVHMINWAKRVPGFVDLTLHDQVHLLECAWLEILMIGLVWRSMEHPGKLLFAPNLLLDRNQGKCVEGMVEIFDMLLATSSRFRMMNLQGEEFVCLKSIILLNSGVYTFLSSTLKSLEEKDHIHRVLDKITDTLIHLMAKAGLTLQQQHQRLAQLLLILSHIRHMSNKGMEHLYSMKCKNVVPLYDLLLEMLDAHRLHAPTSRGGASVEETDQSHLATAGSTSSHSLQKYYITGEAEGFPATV
Method in brief: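 Scintillation signal from bound radioligand was measured 18 hours after chemical addition to cell-free MCF7 protein extracts, with DMSO as baseline. Activity was scored as signal loss; compounds ran first at 25 uM in duplicate.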

Row | Compound | AC50 | outcome
1 | CCN=c1cc2oc3cc(NCC)c(C)cc3c(-c3ccccc3C(=O)OCC)c-2cc1C | 5.29 µM (active) | 
2 | CCCCOC(=O)C(C)O (stereo not drawn) |  | inactive
3 | CCC(Cc1c(I)cc(I)c(N)c1I)C(=O)O (stereo not drawn) |  | inactive
4 | CCN=C1C=CC(=C(c2ccc(N(CC)CC)cc2)c2ccc(N(CC)CC)cc2)c2ccccc21 | 13.8 µM (active) | 
5 | CCCCCCCCCCCCCC[P+](CCCC)(CCCC)CCCC | 14.3 µM (active) | 
6 | O=C(c1ccccc1)c1ccc(O)cc1O | 1.42 µM (active) | 

These compounds were tested against Estrogen receptor (Homo sapiens) (UniProt P03372) (assay: OT_ER_ERaERa_1440: Odyssey Thera (OT) 24-hour HEK293T Protein-Complementation Assay for Estrogen Receptor-alpha/-alpha Homodimer (AID 2283349);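 note: hits raise fluorescence above DMSO for agonists and antagonists alike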).
Method in brief: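 Protein-fragment complementation between two human ERα ligand-binding domains (aa 310-547) in stably transfected HEK293T cells was monitored after 24 h treatment, using fluorescence intensity relative to vehicle controls.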

Row | Compound | outcome | AC50
7 | Cc1ccc([N+](=O)[O-])c(C)c1 | inactive | 
8 | CC(C)(C)c1cc(Cc2cc(C(C)(C)C)c(O)c(C(C)(C)C)c2)cc(C(C)(C)C)c1O | inactive | 
9 | CCN=c1cc2oc3cc(NCC)c(C)cc3c(-c3ccccc3C(=O)OCC)c-2cc1C |  | 62.3 µM (active)
10 | CCCCCCCC/C=C\CCCCCCCC(=O)OCC(O)CO (stereo not drawn) | inactive | 
11 | CCCCOC(=O)[C@H](C)O | inactive | 
12 | CCCCOC(=O)C(C)O (stereo not drawn) | inactive | 
13 | CCC(Cc1c(I)cc(I)c(N)c1I)C(=O)O (stereo not drawn) | inactive | 
14 | CCN=C1C=CC(=C(c2ccc(N(CC)CC)cc2)c2ccc(N(CC)CC)cc2)c2ccccc21 | inactive | 
15 | COCCOCCC[Si](C)(O[Si](C)(C)C)O[Si](C)(C)C |  | 76.1 µM (active)
16 | CCCCCCCCCCCCCC[P+](CCCC)(CCCC)CCCC | inactive | 
17 | O=C(c1ccccc1)c1ccc(O)cc1O |  | 22.7 µM (active)

These compounds were tested against Estrogen receptor (Homo sapiens) (UniProt P03372) (assay: OT_ER_ERaERa_0480: Odyssey Thera (OT) 8-hour HEK293T Protein-Complementation Assay for Estrogen Receptor-alpha/-alpha Homodimer (AID 2283351);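 note: rise in fluorescence from reassembled reporter fragments on ERα LBD homodimer in nucleus or whole cell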).
Method in brief: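 The readout is complementation of fragments fused to the human ER alpha ligand-binding domain (aa 310-547), stably expressed in HEK293T cells. After 8 h of exposure, the increase in nuclear/cytoplasmic fluorescence was measured by laser scanning cytometry and fitted relative to DMSO.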

Row | Compound | outcome | AC50
18 | Cc1ccc([N+](=O)[O-])c(C)c1 | inactive | 
19 | CC(C)(C)c1cc(Cc2cc(C(C)(C)C)c(O)c(C(C)(C)C)c2)cc(C(C)(C)C)c1O | inactive | 
20 | CCN=c1cc2oc3cc(NCC)c(C)cc3c(-c3ccccc3C(=O)OCC)c-2cc1C |  | 12.2 µM (active)
21 | CCCCCCCC/C=C\CCCCCCCC(=O)OCC(O)CO (stereo not drawn) | inactive | 
22 | CCCCOC(=O)[C@H](C)O | inactive | 
23 | CCCCOC(=O)C(C)O (stereo not drawn) | inactive | 
24 | CCC(Cc1c(I)cc(I)c(N)c1I)C(=O)O (stereo not drawn) |  | 66.3 µM (active)
25 | CCN=C1C=CC(=C(c2ccc(N(CC)CC)cc2)c2ccc(N(CC)CC)cc2)c2ccccc21 | inactive | 
26 | COCCOCCC[Si](C)(O[Si](C)(C)C)O[Si](C)(C)C | inactive | 
27 | CCCCCCCCCCCCCC[P+](CCCC)(CCCC)CCCC | inactive | 
28 | O=C(c1ccccc1)c1ccc(O)cc1O |  | 22.7 µM (active)
